The term inhibition denotes the relative decrease from the control value, in per cent.

Out of some 77,000 compounds screened, about 4,600 (6%) were called active. About 1% were inconclusive and are not listed. Shown is part of a subset that was picked to be rich in actives. A number with no mark means an inactive call.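 How the source made its calls: active means mean inhibition above about 93%, with at least 55% of replicates each passing it (limit read from the data, passing the limit was not always enough); inconclusive means only one of those two conditions holds; inactive means neither condition holds.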

This experiment in a line: T. cruzi intracellular proliferation inhibitors, primary screen, cell-based, beta-gal Tulahuen parasites, NIH3T3 host, luminescence (AID 624255). The conditions noted are these: T. cruzi beta-gal in NIH3T3, GalScreen luminescence, 90 h; at 8.34 µM; active compounds read high.
For `CC(C)CC#Cc1ccc2c(c1)O[C@H](CN(C)C(=O)C1CC1)[C@@H](C)CN([C@@H](C)CO)S2(=O)=O`, the inhibition is 115% (active). Consider `O=C(Nc1ccc(-c2ccccc2)cc1)[C@H]1[C@H](CO)[C@H]2Cn3c(cccc3=O)[C@H]2N1CC1CC1`, for which the inhibition is 170% (active).

As for `CCC(=O)N1C[C@@H](C)[C@H](OC)CN(C)C(=O)c2ccc(NC(=O)Nc3ccccc3)cc2OC[C@@H]1C`, the inhibition was 13.5%. In the case of `C[C@H](CO)N1C[C@H](C)[C@@H](CN(C)S(=O)(=O)c2ccccc2F)Oc2ncc(C#Cc3ccccc3F)cc2C1=O` it was 112% (active); in that of `Cc1ccccc1S(=O)(=O)N[C@@H]1CC[C@@H](CCNS(=O)(=O)c2cccc(F)c2)O[C@H]1CO`, 22%.

Regarding `C[C@@H]1CN([C@@H](C)CO)C(=O)c2cc(C#CC3CCCCC3)cnc2O[C@H]1CN(C)S(=O)(=O)c1ccccc1`, the inhibition is 104% (active). As for `C[C@H](CO)N1C[C@H](C)[C@H](CN(C)S(=O)(=O)c2ccc(F)cc2)Oc2ncc(-c3ccc(F)cc3)cc2C1=O`, the inhibition was 22.6%. The value for `COc1ccc(NC(=O)N[C@H]2C=C[C@H](CC(=O)NCc3ccccn3)O[C@H]2CO)cc1` was -16.1%; that for `O=C(C[C@H]1CC[C@H]2[C@@H](COC[C@@H](O)CN2CCC(F)(F)F)O1)NCc1ccc2c(c1)OCO2` was -35.7%. On to `COCC(=O)Nc1ccc2c(c1)C(=O)N(C)C[C@H](OC)[C@@H](C)CN(C(=O)Cc1cccnc1)[C@@H](C)CO2`, for which the inhibition was -9.25%.

For `O=C(C1CCC1)N1CC[C@H]2[C@H](CO)Nc3ccc(-c4cccc(F)c4)cc3[C@H]21`, the inhibition is 92.4%. Consider `Cc1noc(C)c1NC(=O)Nc1ccc2c(c1)C(=O)N([C@@H](C)CO)C[C@@H](C)[C@H](CN(C)C(=O)Nc1ccc(C(F)(F)F)cc1)OCCCC[C@@H](C)O2`, for which the inhibition is 27.1%. With `C[C@@H]1CCCCO[C@H](CN(C)Cc2ccccc2)[C@@H](C)CN([C@H](C)CO)C(=O)c2cc(NS(=O)(=O)c3ccc(Cl)cc3)ccc2O1`, the inhibition was -26.9%. As for `COCC(=O)N1CC[C@H]2[C@H](CO)Nc3ccc(-c4ccc(C(=O)N(C)C)cc4)cc3[C@H]21`, the inhibition is 90.6%.

Consider `CCCNC(=O)[C@@H]1[C@@H](CO)[C@@H]2Cn3c(ccc(/C=C/c4ccccc4)c3=O)[C@H]1N2CCC`, for which the inhibition was 59.6%.

With `COc1ccc(-c2ccc3c(c2)[C@@H]2[C@@H](CCN2C(=O)c2cccc(F)c2)[C@H](CO)N3)cc1`, the inhibition was 29.7%.

On to `C[C@@H]1CN([C@@H](C)CO)C(=O)c2cccc(NC(=O)Nc3cccc4ccccc34)c2O[C@H]1CN(C)S(=O)(=O)c1ccccc1`, for which the inhibition is 41.2%.

For `COc1ccccc1S(=O)(=O)N[C@@H]1CC[C@H](CC(=O)N2CCN(C)CC2)O[C@@H]1CO`, the inhibition is -19.7%. In the case of `O=C(C[C@H]1CC[C@@H]2[C@H](COC[C@@H](O)CN2C(=O)Nc2ccc(C(F)(F)F)cc2)O1)NCCc1ccncc1` it was 57%. For the molecule `CCC(=O)N(C)C[C@@H]1Oc2cc(-c3ccccc3OC)ccc2S(=O)(=O)N([C@H](C)CO)C[C@H]1C`, the inhibition is 52.7%. `C[C@H](CO)N1C[C@H](C)[C@@H](CN(C)C(=O)CCC(F)(F)F)OCCCC[C@H](C)Oc2ccc(NC(=O)C3CCCCC3)cc2C1=O`: the inhibition was 39.7%. Turning to `COc1cccc(S(=O)(=O)N2CCCCN3[C@H](CO)[C@H](c4ccc(C#CC5CC5)cc4)[C@H]3C2)c1`, the inhibition is 118% (active).

For the molecule `CC(=O)N1[C@H](C(=O)N(C)C)[C@@H](CO)[C@@H]2Cn3c(ccc(-c4ccccc4)c3=O)[C@@H]21`, the inhibition is 16.7%. The value for `Cc1cccc(S(=O)(=O)N2C[C@H]3[C@@H](c4ccccc42)[C@H](CO)N3Cc2ccc3c(c2)OCO3)c1` was 72.7%; that for `CO[C@H]1CN(C)C(=O)c2cc(NC(=O)Nc3c(C)noc3C)ccc2OC[C@@H](C)N(CCC(F)(F)F)C[C@H]1C` was 6.32%; that for `C/C=C/c1cnc2c(c1)C(=O)N([C@@H](C)CO)C[C@@H](C)[C@@H](CN(C)C(=O)C1CCOCC1)O2` was -31.5%. The value for `C[C@H](CO)N1C[C@H](C)[C@@H](CN(C)C(=O)Nc2cc(F)ccc2F)Oc2cc(C#CC3CC3)ccc2S1(=O)=O` was 114% (active); that for `COc1ccc(NC(=O)Nc2ccc3c(c2)C(=O)N([C@H](C)CO)C[C@H](C)[C@H](CN(C)S(=O)(=O)c2ccc(Cl)cc2)OCCCC[C@H](C)O3)cc1` was 115% (active); that for `COc1cccc(-c2ccc3n(c2=O)C[C@@H]2[C@@H](CO)[C@H](C(=O)N4CCCCC4)N[C@H]32)c1` was 13.4%.

`CC(C)NC(=O)N1C[C@H]2[C@@H](c3ccccc31)[C@H](CO)N2C(=O)c1ccccc1F`: the inhibition is -21.6%.

For the molecule `O=C(C[C@@H]1CC[C@H]2[C@@H](COC[C@@H](O)CN2C(=O)c2ccc3c(c2)OCO3)O1)NC1Cc2ccccc2C1`, the inhibition was -11.4%.

On to `O=S(=O)(c1ccccc1)N1CCCCN2[C@@H](CO)[C@H](c3ccc(C#Cc4cccnc4)cc3)[C@@H]2C1`, for which the inhibition was 90.8%.

On to `CC(C)C#Cc1ccc2c(c1)O[C@@H](CN(C)C(=O)NC(C)C)[C@H](C)CN([C@H](C)CO)S2(=O)=O`, for which the inhibition is 55.8%. In the case of `CO[C@@H]1CN(C)C(=O)c2ccc(NS(=O)(=O)c3ccc(C)cc3)cc2OC[C@@H](C)N(Cc2nccs2)C[C@H]1C` it was 41.1%; in that of `COc1ccc(S(=O)(=O)Nc2ccc3c(c2)C(=O)N([C@@H](C)CO)C[C@H](C)[C@H](CN(C)Cc2ccc(C(F)(F)F)cc2)OCCCC[C@@H](C)O3)cc1`, 63.1%. `Cc1noc(C)c1NC(=O)Nc1ccc2c(c1)C(=O)N([C@H](C)CO)C[C@@H](C)[C@@H](CN(C)S(=O)(=O)c1ccc(Cl)cc1)OCCCC[C@H](C)O2`: the inhibition is 55.2%.
